Screening results as filed in PubChem BioAssay.
Shown are actives, neighbours in structure and some others; about 8.8% of the full set was active somewhere.
IL-1B inflam inh: blocks inflammasome-driven IL-1 beta release; THP-1 LPS/ATP IL-1B secretion, AlphaLISA, 16 h; stronger effect = lower value; activity change, % at 57.5 µM; 360,000 tested, 4.7% active; AID 743279; in the data active means activity change below about -50%; inconclusive means mostly about -30% to -49%
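THP-1 cells pretreated 1 hr with compounds (up to 57.5 uM final), then stimulated with LPS (250 ng/mL final) plus ATP (1.25 mM final); secreted IL-1B measured by AlphaLISA after 16 hr, decreased signal indicating inhibition.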
HT1080 IDH1KD tx: kills HT-1080 cells with IDH1 knockdown; HT-1080 IDH1 knockdown viability, ATP luminescence, 48 h; Potency, µM (top dose mostly 46.1 µM), without a hit: at the highest dose activity, negative = toxicity, actives largely listed as cytotoxic; 360,000 tested, 2% active; AID 686971;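 further: potency means the concentration at half of the fitted maximal effect; 0% = DMSO wells and -100% = cell-free medium wells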
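Knockdown cells (IDH1KD HT-1080) received compounds 2 h after plating at 750 cells/well and were kept 48 h at 37 °C in 5% FBS RPMI. A CellTiter-Glo luminescence read gave % activity for curve fitting.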
HT1080-NT tox: kills 2HG-producing HT-1080-NT fibrosarcoma cells; HT-1080-NT fibrosarcoma viability, CellTiter-Glo ATP luminescence, 48 h; Potency, µM (series often up to 46.1 µM), for the others: at the highest dose activity, negative = less viability, hits mostly cytotoxic; 360,000 tested, 1.6% active;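 further: NT is the 2HG producing partner of a matched IDH1 knockdown line; potency means the concentration at half of the fitted maximal effect; 0% = DMSO-treated cells and -100% = media-only wells without cells; nearly all actives have a fitted effect of over 55% in size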
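Viability of the 2HG-overproducing fibrosarcoma line after 48 hours of compound exposure at 37 degrees C was determined by luminescence with CellTiter-Glo, and concentration-effect curves were then fitted and categorized.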
KB-V1 cytotox: KB-V1 MDR subline cytotoxicity; KB-V1 MDR cells viability, CellTiter-Glo, 72 h; Potency, µM (doses to about 46.1 µM), usual class: cytotoxic; 400,000 tested, 3.4% active; further: potency means the concentration at half of the fitted maximal effect; nearly all actives have a fitted effect of over 60% in size
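In this primary screen, KB-V1 cells overexpressing P-gp are incubated with library compounds (lowest to highest concentration) for 72 h at 37 degrees C before a luminescent ATP viability read.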
KB-3-1 tox: kills parental KB-3-1 adenocarcinoma cells. KB-3-1 viability, CellTiter-Glo ATP luminescence, 72 h. Potency, µM (titrated, usually from 46.1 µM), usual class: cytotoxic. 400,000 tested, 1.4% active; further: potency means the concentration at half of the fitted maximal effect; nearly all actives have a fitted effect of over 60% in size
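Cytotoxicity in the drug-sensitive parental line KB-3-1 was scored as loss of CellTiter-Glo luminescence following 72 h incubation with compound. Values come from curve fitting of normalized concentration-response data.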
The depositor's hits bear a star; i = inactive; ? = inconclusive; . = not tested or not shown; [ ] = dose if it differs, or a comment. Unless noted, the call rests on the fitted dose curve; in most records, active means well fitted curve in the direction sought with a large enough effect; inconclusive means small, poorly fitted or top-dose-only effect, or another doubt; inactive means no such curve, though single readings can be large; an effect the other way counts as inactive or inconclusive. Unless noted, on the % scale 0 is the no-effect control and ±100 the full control effect.

SMILES | IL-1B inflam inh | HT1080 IDH1KD tx | HT1080-NT tox | KB-V1 cytotox | KB-3-1 tox
O=C(C#Cc1ccccc1)c1cccc([N+](=O)[O-])c1 | -74* | ? | -17% | ? | i
O=C(/C=C/c1ccc2c(c1)OCO2)c1ccc(F)cc1 | -74* | 22% | 5% | i | i
OCc1cn(-c2ccccc2)nc1-c1ccc(-c2nn(-c3ccccc3)cc2CO)cc1 | -15 | -19% | -17% | i | i
O=C(NCC(c1cccs1)N1CCOCC1)c1cc(-c2ccc(F)cc2)nc2ccccc12 (stereo not drawn) | -9 | -6% | -1% | 21µM* | i
Cc1nc2nc(SCC(=O)O)nn2c(C)c1Cc1ccccc1Cl | -17 | -5% | 3% | i | i
Cc1nc2cc(NC(=O)c3ccc(S(=O)(=O)N(C)c4ccccc4)cc3)ccc2o1 | -56* | ? | ? | ? | ?
CC12CCC(=O)C=C1CCC1C3CC(O)C(O)(C(=O)CO)C3(C)CC(O)C12F (stereo not drawn) | ? | ? | ? | i | i
O=C(CC[C@H]1O[C@@H](n2cnc3c(NC(=O)c4ccccc4)ncnc32)[C@H](O)[C@@H]1O)NCc1ccc2c(c1)OCO2 | 1 | 3% | 29% | i | i
CN(c1cccc(NC(=O)CN(c2ccc(F)cc2)S(C)(=O)=O)c1)S(C)(=O)=O | 1 | 11% | -2% | i | i
Cc1cc(C(=O)NC(Cc2c[nH]c3ccccc23)C(=O)O)c(C)o1 (stereo not drawn) | 19 | 3% | 4% | i | i
COc1c(Br)cc([N+](=O)[O-])c(OC)c1C(=O)NC(=O)Nc1cc(Cl)cc(Cl)c1 | 0 | ? | ? | 6.5µM* | ?
COc1ccc(CCNC(=O)CN(c2cc(OC)ccc2OC)S(=O)(=O)c2ccccc2)cc1 | -26 | -4% | 21% | 23µM* | i
Cn1nc(C(=O)Nc2ccccc2Cl)cc1C(=O)Nc1ccccc1Cl | -55* | 0% | -6% | i | i
COc1ccc(C)cc1NC(=O)N(Cc1ccc(C)o1)C1CCN(C(C)=O)CC1 | . | . | . | i | i
Cc1ccc(C2CC(=O)c3cnc(N4CCc5ccccc5C4)nc3C2)cc1 (stereo not drawn) | 15 | -3% | -3% | 23µM* | i
CC(C)Cn1c(N)c(C(=O)NCC2CCCO2)c2nc3ccccc3nc21 (stereo not drawn) | -80* | ? | ? | ? | i
Cc1ccc(Cc2c(-c3ccc(Cl)cc3)nc3c(C)cc(Br)cn23)cc1 | 81 | 16µM* | ? | i | ?
CN(CC(=O)NCc1ccc2c(c1)OCO2)S(=O)(=O)c1ccc(Cl)cc1 | -17 | -2% | -3% | i | i
Cc1ccc(-c2noc(-c3ccc(NCc4ccco4)c([N+](=O)[O-])c3)n2)cc1 | . | . | . | i | i
O=C(c1cc(N2C(=O)C3C4CCC(C4)C3C2=O)ccc1Cl)N1CCCCCC1 (stereo not drawn) | 22 | 9% | 5% | i | i
O=C(CSc1n[nH]c(-c2cccs2)n1)N1CCCc2ccccc21 | 13 | -15% | -7% | ? | i
OC[C@H]1O[C@H](c2nc(-c3nc(-c4cccs4)no3)cs2)C[C@@H]1O | -80* | 0% | 5% | i | i
CC(=O)NC(CC(C)C)C(=O)NC(Cc1ccccc1)C(=O)CCl (stereo not drawn) | -98* | ? | -14% | i | i
O=S(=O)(c1ccc2ccccc2c1)N1CCN(c2nc(-c3ccccc3)nc3ccccc23)CC1 | . | . | . | i | ?
CC1CCC(C(=O)NC(C(=O)N2CCN(c3ccccn3)CC2)C(C)C)CC1 (stereo not drawn) | 50 | ? | 4% | 3.3µM* | i
SMILES | IL-1B inflam inh | HT1080 IDH1KD tx | HT1080-NT tox | KB-V1 cytotox | KB-3-1 tox
CC(=O)Nc1cc([N+](=O)[O-])ccc1OCc1ccccc1 | 12 | 9% | 1% | 18µM* | i
O=C(NCCSc1ccccc1)c1ccccc1 | -17 | 13% | 9% | i | i
Cc1cccc(C(=O)CC(=O)c2cc(Cl)ccc2O)c1 | 75 | ? | ? | 9.2µM* | ?
CCN(CC1CCCO1)C(=O)CCc1nnc(CCc2ccc(OC)cc2)o1 (stereo not drawn) | 1 | -3% | 0% | . | .
O=C(Nc1cccc(-c2cn3ccccc3n2)c1)c1cccc(Cl)c1 | -104* | ? | ? | 9.2µM* | i
CCOc1ccc(-c2c(C)nn3c(C)c(C(=O)NCCc4ccccc4)cnc23)cc1OCC | . | . | . | i | i
COc1ccc(NC(=O)CCCCC#Cc2ccccc2)cc1 | 17 | 3% | 0% | i | i
O=C(C1CCC(CNc2nc(=S)[nH]c3ccccc23)CC1)N1CCN(c2ccccn2)CC1 (stereo not drawn) | ? | 4% | 6% | 2.6µM* | i
COc1ccc(CC(N)c2csc(NC(=O)Nc3ccccc3C(C)(C)C)n2)cc1 (stereo not drawn) | -52* | ? | ? | i | i
COc1ccccc1N1CCN(C(=O)c2c(C)noc2C)CC1 | 10 | 4% | 8% | i | i
O=C(c1cccc(COCC(F)(F)C(F)F)c1)N1CCN(c2ccccc2)CC1 | 9 | -18% | 2% | 15µM* | i
O=C(NCc1ccccc1)Nc1cccn(Cc2ccccc2)c1=O | -9 | -2% | 1% | ? | i
Cc1ccc(C)c(CC(=O)N2CCCC(c3cc(C(=O)Nc4ccccc4Cl)no3)C2)c1 (stereo not drawn) | 0 | -20% | -19% | ? | i
O=C(OCc1nnc(-c2ccc(Cl)cc2)o1)c1ccc(O)cc1 | 35 | -18% | 21% | i | i
COc1ccc2nc(SCc3ccccc3C)nc(C)c2c1 | -6 | 4% | -3% | 15µM* | i
O=C(NN=Cc1cc([N+](=O)[O-])ccc1O)c1cccc2ccccc12 | 65 | 6.5µM* | ? | ? | ?
O=C1C=C(c2ccc(O)cc2)C[C@@H](c2ccc(Cl)cc2)C1 | -75* | -18% | -9% | i | i
CCN(Cc1ccccc1)C(=O)C1CCN(Cc2ccc(SC)cc2)CC1 | -28 | -11% | 0% | i | i
Cc1ccc(CNC(=O)Cn2cc(S(=O)(=O)Cc3cccc(Cl)c3)c3ccccc32)cc1 | . | . | . | i | i
CSc1ccccc1NC(=O)CN(C)C(=O)Cc1c[nH]c2ccccc12 | -9 | -3% | 10% | i | i
CCc1cn(C2CC(O)C(CO)O2)c(=O)[nH]c1=O (stereo not drawn) | 33 | 7% | 3% | i | 4.6µM*
CCN(CC)C(=O)C1CCN(Cc2ccc(Br)cc2)CC1 | -10 | 1% | -5% | 18µM* | i
